Reference: PubChem BioAssay (EPA / NIEHS)
“And” between values parts separate entries of the source, which are not always exact repeats. Identical values can stand only once. More than one record can exist for a structure, and the calls need not agree. The source made the active and inactive calls. The calls were made as follows: active = hit-call score of the fitted dose curve at least 0.9, where 1 is the maximum; inactive = score below 0.9.

Tested on: not listed separately
Assay: ATG_AP_2_CIS: Attagene CIS-FACTORIAL HepG2 Assay for human Activator Protein 2 (AP-2) (AID 2282932)
Conditions: HepG2 AP-2 cis-reporter, Attagene transcription factor profiling; actives raise or lower the signal
Method in brief: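 Liver-derived HepG2 line, cis-reporter system measuring endogenous factors; 24 h dosing; reporter mRNA detected by fluorescent RT-PCR and capillary electrophoresis.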

SMILES | outcome
OCCCl | inactive
CN(C)c1ccccc1 | inactive
CCCCOC(=O)c1ccccc1C(=O)OCc1ccccc1 | inactive
CCOc1cccc(C2(N3CCN(c4ccccc4)CC3)CCC(C)CC2)c1 (stereo not given) | inactive
Cc1cccc(N)c1N | inactive
CS(=O)(=O)NC(=O)c1cc(Oc2ccc(C(F)(F)F)cc2Cl)ccc1[N+](=O)[O-] | inactive
CCNS(=O)(=O)C(F)(F)C(F)(F)C(F)(F)C(F)(F)C(F)(F)C(F)(F)C(F)(F)C(F)(F)F | inactive
Clc1ccc(Cl)c(Cl)c1 | inactive
CCCCC(CC)COC(=O)c1ccc(C(=O)OCC(CC)CCCC)c(C(=O)OCC(CC)CCCC)c1 (stereo not given) | inactive
c1ccc2c(c1)oc1ccccc12 | inactive
CCCCCCCCCCCCCN1CC(C)OC(C)C1 (stereo not given) | inactive
CCCCCCCCOC(=O)c1ccc(C(=O)OCCCCCCCC)c(C(=O)OCCCCCCCC)c1 | inactive
O=Cc1ccco1 | inactive
Nc1ccc([N+](=O)[O-])cc1 | inactive
CC(C)(OOC(C)(C)c1ccccc1)c1ccccc1 | inactive
O=C1CCCO1 | inactive
O=C(N[C@H](c1ccccc1)[C@@H]1CN2CCC1CC2)c1c(Cl)ccc(C(F)(F)F)c1Cl | inactive
Cn1cc(-c2ccccc2)c(=O)c(-c2cccc(C(F)(F)F)c2)c1 | inactive
C1=Cc2cccc3cccc1c23 | inactive
c1ccc(NNc2ccccc2)cc1 | inactive
CCN(CC)N=O | inactive
Clc1ccccc1Cl | inactive
Cc1ccc(N)cc1 | inactive
c1ccc(C2CO2)cc1 (stereo not given) | inactive
CCC(C)c1ccc(O)cc1 (stereo not given) | inactive
Cc1ccc(N)c(N)c1 | inactive
OCCCBr | inactive
Cc1cc(N=Nc2ccccc2C)ccc1N | inactive

Tested on: not listed separately
Assay: ATG_BRE_CIS: Attagene CIS-FACTORIAL HepG2 Assay for human Bone Morphogenetic Protein (BMP) Response Element (BRE) (AID 2282933)
Conditions: HepG2 BMP response element reporter, Attagene transcription factor profiling; actives raise or lower the signal
Method in brief: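 Fluorescence-labelled reporter cDNA fragments, separated by capillary electrophoresis, gave the signal for this component of a 52-readout multiplex. HepG2 cells were transfected, exposed to chemicals for 24 h, and compared with DMSO using bidirectional fitting.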

SMILES | outcome | AC50
OCCCl | inactive | –
CN(C)c1ccccc1 | inactive | –
CCCCOC(=O)c1ccccc1C(=O)OCc1ccccc1 | inactive | –
CCOc1cccc(C2(N3CCN(c4ccccc4)CC3)CCC(C)CC2)c1 (stereo not given) | inactive | –
Cc1cccc(N)c1N | inactive | –
CS(=O)(=O)NC(=O)c1cc(Oc2ccc(C(F)(F)F)cc2Cl)ccc1[N+](=O)[O-] | inactive | –
CCNS(=O)(=O)C(F)(F)C(F)(F)C(F)(F)C(F)(F)C(F)(F)C(F)(F)C(F)(F)C(F)(F)F | – | 33.4 µM (active) and 63.6 µM (active) and 35.3 µM (active)
Clc1ccc(Cl)c(Cl)c1 | inactive | –
CCCCC(CC)COC(=O)c1ccc(C(=O)OCC(CC)CCCC)c(C(=O)OCC(CC)CCCC)c1 (stereo not given) | inactive | –
c1ccc2c(c1)oc1ccccc12 | inactive | –
CCCCCCCCCCCCCN1CC(C)OC(C)C1 (stereo not given) | – | 50 µM (active)
CCCCCCCCOC(=O)c1ccc(C(=O)OCCCCCCCC)c(C(=O)OCCCCCCCC)c1 | inactive | –
O=Cc1ccco1 | inactive | –
Nc1ccc([N+](=O)[O-])cc1 | inactive | –
CC(C)(OOC(C)(C)c1ccccc1)c1ccccc1 | – | 48.5 µM (active)
O=C1CCCO1 | inactive | –
O=C(N[C@H](c1ccccc1)[C@@H]1CN2CCC1CC2)c1c(Cl)ccc(C(F)(F)F)c1Cl | inactive | –
Cn1cc(-c2ccccc2)c(=O)c(-c2cccc(C(F)(F)F)c2)c1 | inactive | –
C1=Cc2cccc3cccc1c23 | inactive | –
c1ccc(NNc2ccccc2)cc1 | inactive | –
CCN(CC)N=O | inactive | –
Clc1ccccc1Cl | inactive | –
Cc1ccc(N)cc1 | inactive | –
c1ccc(C2CO2)cc1 (stereo not given) | inactive | –
CCC(C)c1ccc(O)cc1 (stereo not given) | – | 100 µM (active)
Cc1ccc(N)c(N)c1 | inactive | –
OCCCBr | inactive | –
Cc1cc(N=Nc2ccccc2C)ccc1N | – | 33.4 µM (active)

Target: Retinoic acid receptor alpha (Homo sapiens) (UniProt P10276)
Sequence (P10276 whole entry, looked up): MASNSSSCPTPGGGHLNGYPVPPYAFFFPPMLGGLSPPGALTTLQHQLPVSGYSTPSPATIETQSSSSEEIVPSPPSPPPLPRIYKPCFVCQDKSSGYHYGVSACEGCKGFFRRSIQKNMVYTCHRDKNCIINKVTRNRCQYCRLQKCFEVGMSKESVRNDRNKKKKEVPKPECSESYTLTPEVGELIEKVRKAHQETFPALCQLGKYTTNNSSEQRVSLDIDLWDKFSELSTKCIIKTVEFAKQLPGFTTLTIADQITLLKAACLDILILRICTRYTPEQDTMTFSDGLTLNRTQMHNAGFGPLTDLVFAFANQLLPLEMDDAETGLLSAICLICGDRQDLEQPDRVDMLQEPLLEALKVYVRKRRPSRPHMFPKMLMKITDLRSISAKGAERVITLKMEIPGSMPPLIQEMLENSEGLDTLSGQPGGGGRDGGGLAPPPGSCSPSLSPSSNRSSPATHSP
Assay: ATG_DR5_RAR_CIS: Attagene CIS-FACTORIAL HepG2 Assay for human Retinoic Acid Receptor Alpha (RARE), DR5 submotif (AID 2282934);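 as to AC50: reporter responds to endogenous RAR alpha beta and gamma in HepG2 not RARA alone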
Conditions: HepG2 Attagene cis-factorial RARE DR5 reporter, mRNA; actives raise or lower the signal
Method in brief: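 Read-out: DR5-driven reporter transcript measured by RT-PCR, 6-FAM primer extension, HpaI digest and capillary electrophoresis. Human HepG2 liver cells carry transiently transfected cis-element reporter constructs; dosing lasts 24 h. Gain or loss of signal fitted against DMSO baseline.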

SMILES | outcome | AC50
OCCCl | inactive | –
CN(C)c1ccccc1 | inactive | –
CCCCOC(=O)c1ccccc1C(=O)OCc1ccccc1 | inactive | –
CCOc1cccc(C2(N3CCN(c4ccccc4)CC3)CCC(C)CC2)c1 (stereo not given) | inactive | –
Cc1cccc(N)c1N | – | 106 µM (active)
CS(=O)(=O)NC(=O)c1cc(Oc2ccc(C(F)(F)F)cc2Cl)ccc1[N+](=O)[O-] | inactive | –
CCNS(=O)(=O)C(F)(F)C(F)(F)C(F)(F)C(F)(F)C(F)(F)C(F)(F)C(F)(F)C(F)(F)F | inactive | 96.5 µM (active)
Clc1ccc(Cl)c(Cl)c1 | inactive | –
CCCCC(CC)COC(=O)c1ccc(C(=O)OCC(CC)CCCC)c(C(=O)OCC(CC)CCCC)c1 (stereo not given) | inactive | –
CCCCCCCCCCCCCN1CC(C)OC(C)C1 (stereo not given) | inactive | –
CCCCCCCCOC(=O)c1ccc(C(=O)OCCCCCCCC)c(C(=O)OCCCCCCCC)c1 | inactive | –
O=Cc1ccco1 | inactive | –
CC(C)(OOC(C)(C)c1ccccc1)c1ccccc1 | inactive | –
O=C1CCCO1 | inactive | –
Cn1cc(-c2ccccc2)c(=O)c(-c2cccc(C(F)(F)F)c2)c1 | – | 15.3 µM (active)
C1=Cc2cccc3cccc1c23 | inactive | –
c1ccc(NNc2ccccc2)cc1 | inactive | –
CCN(CC)N=O | inactive | –
Clc1ccccc1Cl | inactive | –
Cc1ccc(N)cc1 | inactive | –
Cc1ccc(N)c(N)c1 | inactive | –
OCCCBr | inactive | –
Cc1cc(N=Nc2ccccc2C)ccc1N | inactive | –
